PubChem BioAssay AID651823 (Broad Institute, 2012)
The list shows a part of the results. Active and inactive are the calls of the source. Cut-off read from the data, not from the text of the source: active = max delta Tm above about 0.48 degrees C; inactive = the rest.

The molecules below were run against Kelch-like ECH-associated protein 1 (Homo sapiens) (UniProt Q14145) (assay: Tm shift of Keap1 Kelch upon compound binding – biophysical, thermal shift, RT-PCR instrument, cherry-pick, dose response (AID 651823)). Conditions: active compounds read high; at 50 µM unless noted.
Sequence of Kelch-like ECH-associated protein 1 (Homo sapiens) (Q14145 whole entry, looked up): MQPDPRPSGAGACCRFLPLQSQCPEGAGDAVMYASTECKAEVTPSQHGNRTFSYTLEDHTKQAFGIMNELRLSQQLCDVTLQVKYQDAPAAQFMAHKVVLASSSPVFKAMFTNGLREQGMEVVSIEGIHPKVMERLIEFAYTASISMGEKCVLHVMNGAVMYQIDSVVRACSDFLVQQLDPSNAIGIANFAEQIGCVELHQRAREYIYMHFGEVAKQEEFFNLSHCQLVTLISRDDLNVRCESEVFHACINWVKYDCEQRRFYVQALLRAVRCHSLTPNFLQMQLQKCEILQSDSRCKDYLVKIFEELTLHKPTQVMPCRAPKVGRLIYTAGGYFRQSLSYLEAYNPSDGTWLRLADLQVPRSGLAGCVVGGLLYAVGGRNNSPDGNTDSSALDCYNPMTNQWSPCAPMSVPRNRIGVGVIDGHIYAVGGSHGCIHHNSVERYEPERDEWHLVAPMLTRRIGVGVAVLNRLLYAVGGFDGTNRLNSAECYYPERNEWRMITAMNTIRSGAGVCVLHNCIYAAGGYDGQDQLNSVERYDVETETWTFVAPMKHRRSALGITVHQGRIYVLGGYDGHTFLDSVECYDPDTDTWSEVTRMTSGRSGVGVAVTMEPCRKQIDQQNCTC

SMILES	max delta Tm
CN1C(=O)c2cccc3c(N)ccc(c23)C1=O	0 °C [at 26 µM] (inactive)
O=C(CCc1ccccc1)NNc1ccc(F)cc1	-0.17 °C [at 0.8 µM] (inactive)
CCCC(=O)Nc1ccc(C(=O)NCCCn2ccnc2)cc1	-0.11 °C (inactive)
Cc1cccc(NS(=O)(=O)c2ccc(C)c(C(=O)NCC(c3ccccc3)N(C)C)c2)c1 (stereo not given)	-0.11 °C [at 0.8 µM] (inactive)
COc1ccc(C2c3ccc(O)cc3Oc3ncn(CCCO)c(=N)c32)cc1OC (stereo not given)	-0.15 °C [at 6 µM] (inactive)
O=C(NCCOCc1ccc(Cl)cc1)c1ncn[nH]1	-0.19 °C (inactive)
CCCN(CCC)C(=O)C1c2ccccc2Oc2ccccc21	-0.08 °C [at 0.38 µM] (inactive)
COC(=O)C[n+]1cccc2ccccc21	-0.13 °C (inactive)
CC1(C)CC(=O)C(N=Nc2c(F)cccc2F)=C(O)C1	-0.12 °C [at 6 µM] (inactive)
O=C1CC(Cc2ccc(Cl)cc2)C(=O)N1c1cc(Cl)ccn1 (stereo not given)	-0.06 °C [at 0.38 µM] (inactive)
COc1cc(OC)c(S(=O)(=O)Nc2ccccc2C(=O)O)cc1S(=O)(=O)Nc1ccccc1C(=O)O	0.77 °C (active)
O=C(O)CC(Cn1cnnn1)c1ccccc1 (stereo not given)	-0.14 °C [at 3 µM] (inactive)
Nc1ccc2nc3c(=O)[nH]c(=S)[nH]c3nc2c1	0.14 °C (inactive)
COc1ccc(Nc2nc(-c3cccnc3)nc3ccccc23)cn1	-0.21 °C [at 1.6 µM] (inactive)
CCN1/C(=C\c2ccc3ccccc3[n+]2CC)Sc2cc(C)ccc21	-0.01 °C [at 26 µM] (inactive)
